Reference: paper PMC4336329 (PLoS ONE, 2015)
In all, about 310,000 compounds went through this assay and about 14,000 (4.5%) showed an effect of 50% or more. The effect is printed as a negative number. The full list was thinned out, with strong results kept by preference.

target: human ether-à-go-go-related gene (hERG) potassium channel (human, UniProt Q12809); experiment: primary screen, population patch clamp on CHO cells stably expressing hERG; higher = less effect of the substance
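Note: peak tail current of the secondary pulse compared with the same well before compound.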

Sequence of human ether-à-go-go-related gene (hERG) potassium channel (Q12809 whole entry, looked up): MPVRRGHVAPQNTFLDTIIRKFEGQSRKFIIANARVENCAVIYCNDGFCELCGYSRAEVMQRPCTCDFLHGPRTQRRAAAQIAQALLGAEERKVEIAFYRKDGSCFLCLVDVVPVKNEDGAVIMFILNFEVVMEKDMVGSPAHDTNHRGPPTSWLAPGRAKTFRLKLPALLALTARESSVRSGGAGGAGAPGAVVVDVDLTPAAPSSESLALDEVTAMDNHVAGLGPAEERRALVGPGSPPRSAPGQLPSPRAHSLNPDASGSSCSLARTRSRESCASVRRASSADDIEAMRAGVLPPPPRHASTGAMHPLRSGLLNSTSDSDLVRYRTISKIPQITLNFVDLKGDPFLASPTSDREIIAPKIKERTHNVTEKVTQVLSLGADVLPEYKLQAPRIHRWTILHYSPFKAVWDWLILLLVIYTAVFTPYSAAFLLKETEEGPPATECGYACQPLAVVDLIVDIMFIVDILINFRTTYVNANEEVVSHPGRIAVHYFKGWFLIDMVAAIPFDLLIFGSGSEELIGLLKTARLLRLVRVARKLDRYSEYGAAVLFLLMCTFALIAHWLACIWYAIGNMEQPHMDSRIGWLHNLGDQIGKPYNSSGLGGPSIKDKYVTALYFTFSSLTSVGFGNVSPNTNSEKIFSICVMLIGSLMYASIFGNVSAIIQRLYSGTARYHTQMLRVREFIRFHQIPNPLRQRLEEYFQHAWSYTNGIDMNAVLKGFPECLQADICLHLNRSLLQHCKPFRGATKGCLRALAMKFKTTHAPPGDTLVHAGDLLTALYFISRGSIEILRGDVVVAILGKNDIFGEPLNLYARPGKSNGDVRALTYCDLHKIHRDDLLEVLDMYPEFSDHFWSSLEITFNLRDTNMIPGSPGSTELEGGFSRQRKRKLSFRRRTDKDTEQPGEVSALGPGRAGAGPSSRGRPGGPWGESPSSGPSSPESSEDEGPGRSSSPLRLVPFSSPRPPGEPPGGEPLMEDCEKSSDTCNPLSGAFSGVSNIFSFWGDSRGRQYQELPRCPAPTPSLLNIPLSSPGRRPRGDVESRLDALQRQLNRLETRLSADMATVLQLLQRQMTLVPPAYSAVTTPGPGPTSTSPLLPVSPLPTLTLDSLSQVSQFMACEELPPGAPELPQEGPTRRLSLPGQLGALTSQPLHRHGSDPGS

Structure (SMILES)	hERG current change (%, negative = inhibition) at 10uM
O=C1C(C=NCc2ccncc2)=C(O)c2ccccc21	-9.12%
COc1ccc(NC(=O)C2CCN(C(=O)c3ccco3)CC2)c(OC)c1	22.3%
Nc1c(C(=O)c2ccc(Cl)cc2)sc2nc3c(cc12)CCC3	12%
CCCCOC(=O)Cn1c(=N)n(CCN2CCOCC2)c2ccccc21.Cl	-36.3%
O=C(c1ccccc1F)N1CCN(Cc2nc3sc4c(c3c(=O)[nH]2)CCCC4)CC1	-81.6%
O=C(CCC(=O)n1ncc2ccccc21)NCc1ccc(F)cc1	-18.1%
C=CCn1c(NC(=O)c2ccc(C)cc2)nc2ccccc21	6.35%
O=C(C1=C[C@@H](c2coc3ccccc3c2=O)C[C@@H](OCc2ccc(CO)cc2)O1)N1CCN(Cc2ccc3c(c2)OCO3)CC1	-66.1%
COc1ccc(OC)c(S(=O)(=O)N(C)CC(=O)N2CCN(c3ccccc3F)CC2)c1	-6.63%
Cc1cccc(N(Cc2ccccc2)C(=O)c2cccc(S(=O)(=O)N3CC(C)OC(C)C3)c2)c1 (stereo not drawn)	-9.56%
COCc1[nH]nc2c1C(C1C=CCCC1)C(C#N)=C(N)O2 (stereo not drawn)	-8.37%
CC(CCc1ccc(O)cc1)NC(c1ccccc1)c1ccc(Cl)cc1 (stereo not drawn)	-14.3%
CCCN(CCC)c1nc(-c2ccccn2)nc2ccccc12	-74.4%
COCCn1c(SCC(=O)Nc2ccc(S(=O)(=O)N3CCOCC3)cc2)nc2ccccc21	-58.8%
O=C(c1ccco1)N1N=C(c2cccs2)CC1c1ccc(F)cc1 (stereo not drawn)	-29%
Cc1nn(C)cc1/C=N/NC(=O)c1sc2ccccc2c1Cl	-6.47%
Cc1ccc2nc(N3CC(C)OC(C)C3)nc(-c3ccccc3)c2c1 (stereo not drawn)	5.88%
COCCCNC(=S)N1CCN(c2nc(-c3ccccc3)cs2)CC1	-5.55%
Cc1ccc(S(=O)(=O)N(C)C)cc1NC(=O)C1CCCC1	2.05%
O=C(CSc1nc(Nc2ccccc2)nc(N2CCOCC2)n1)N1CCCC1	-60.4%
C=C1[C@@H](OC(C)=O)[C@]23C[C@@H]1[C@@H](OC(C)=O)CC2[C@]12C4C[C@H]3[C@H]1N(CC)C[C@]4(C)CC[C@@H]2O (stereo partly drawn)	-40.6%
CCCC(c1nnnn1CS(=O)(=O)c1ccc(C)cc1)N1CCN(C2CCCC2)CC1.Cl (stereo not drawn)	-37.5%

Structure (SMILES)	hERG current change (%, negative = inhibition) at 10uM
CN(C)c1cccc(N=C2C=C(N3CCOCC3)CC(C)(C)C2)c1	-60.5%
C/C(=N/NC(=O)c1ccc2c(c1)OCO2)c1ccc(NC(=O)c2ccc(F)cc2)cc1	9.33%
O=C(O)c1ccc(NC(=S)N2CCCCC2)cc1	19.8%
Cc1ccc(NC(=O)[C@H](C)NC(=O)C2CCN(C(=O)[C@@H](N)CC(C)C)CC2)cc1.Cl	7.29%
COC(=O)[C@H]1[C@H]2C[C@@H]3c4[nH]c5cc(OC)ccc5c4CCN3C[C@H]2C[C@@H](OC(=O)c2cc(OC)c(OC)c(OC)c2)[C@@H]1OC	-12.4%
O=C(COc1cccc([N+](=O)[O-])c1)NN1C(=O)c2ccccc2C1=O	-5.95%
CC(C)C(c1nnnn1Cc1cccs1)N1CCN(c2ccccc2)CC1 (stereo not drawn)	20%
CN(CC(=O)Nc1ccccc1Cl)C(=O)COC(=O)c1ccccc1[N+](=O)[O-]	-6.07%
COc1ccc2[nH]c(=O)c(CN(C(C)=O)c3cccc(C)c3)cc2c1	-8.64%
COc1cc(CNC(C)(C)CO)cc(Br)c1OCc1ccc(Cl)cc1.Cl	-45.7%
Cc1c(Cl)cccc1NC(=O)Nc1ccccc1C(N)=O	19%
COc1cc2c(cc1OC)CN(C(=O)c1cccc(S(=O)(=O)N(C)C)c1)CC2	6.05%
CCOc1ccc(N2Cc3ccccc3C2)cc1	-2.48%
Cc1ccc(Cc2c(C)c(C#N)c3[nH]c4ccccc4n3c2=O)cc1	11.4%
C/C(=C\c1ccccc1)CN1CCN(C)CC1	16.2%
COc1cc(OC)c2c(-c3ccccc3)cc(=O)oc2c1C(CCN1CCCCC1)c1ccc2c(c1)OCO2 (stereo not drawn)	-53.2%
Cc1ccc2oc(=O)c3cc(C(=O)NCCN4CCN(C)CC4)sc3c2c1	-18.2%
O=C(CN1CCN(c2ccccc2)CC1)Nc1ccccc1Sc1ccccc1	9.55%
O=C(NCCCn1ccnc1)c1cn(-c2ccccc2)nc1-c1ccccc1	-47.1%
C/C(=N\NC(=O)c1nonc1N)c1cccs1	4.26%
Cc1cc(C)n2nc(C(=O)Nc3cccc(S(=O)(=O)N(C)c4ccccc4)c3)nc2n1	-68.3%
O=C(Nc1ccc(Cl)c(Cl)c1)N1CCCCCC1	2.82%

Structure (SMILES)	hERG current change (%, negative = inhibition) at 10uM
COc1cccc(NC(=O)CSc2nc(=O)n(CCN(C)C)c3c2CCCC3)c1	-49.9%
Cc1ccc(-n2nc(C)c3c2OC(N)=C(C#N)C3c2ccncc2)cc1 (stereo not drawn)	7.07%
O=C1CSC(c2cccnc2)N1c1ccccc1 (stereo not drawn)	13%
CCSc1nc2c(c(=O)[nH]c(=O)n2C)n1C/C=C(/C)Cl	-17.2%
COc1cccc(CC2(CO)CCCN(Cc3cn[nH]c3C3CCCCC3)C2)c1 (stereo not drawn)	-45.1%
Cl.OC(COCc1ccccc1)CN1CCCCC1 (stereo not drawn)	6.73%
CCN(CC)CCn1c(SCC(=O)Nc2ccc(F)cc2)nc2c(sc3ccccc32)c1=O.Cl	-14.9%
Cn1c(=O)c(-c2cc(Br)ccc2N)nc2ccccc21	-29.3%
S=C(NCC(c1ccco1)N1CCCC1)Nc1ccccc1 (stereo not drawn)	-28.9%
CS(=O)(=O)Cc1ccc(C(=O)N2CCCC2c2cccs2)cc1 (stereo not drawn)	16.9%
Cc1ccc2[nH]c(=O)c(CN(CCCN3CCOCC3)Cc3nnnn3C3CCCC3)cc2c1	-54.5%
Cl.O=C(CNC1=NCCC1)c1ccc(Cl)cc1	-12.2%
Cc1cc(=O)oc(C)c1C(=O)NCCN(C)Cc1ccccc1	8.33%
Cc1cccn2c(=O)c(C=O)c(N3CCN(c4ccccc4)CC3)nc12	-55.4%
COc1ccccc1C1CCN(Cc2ccc(C)cc2)CC1	-90%
COc1cc2c(cc1O)CC1c3c(cc(O)c(OC)c3-2)CCN1C (stereo not drawn)	-59.2%
O=C(NCc1ccco1)c1cc(-c2cccnc2)nc2ccccc12	-52.6%
CCCSc1nnc2n(C)c(=O)c3c4c(sc3n12)CCC4	-71.5%
O=C(O)C(=O)O.OCCN1CCN(CC(O)COC(c2ccc(F)cc2)c2ccc(F)cc2)CC1 (stereo not drawn)	-61.9%
COc1ccc(Oc2ccc(C(F)(F)F)cc2NC(=O)c2ccc(F)cc2)cc1	6.56%
CC(=O)SC(C)CC(=O)Nc1ccccc1 (stereo not drawn)	7.33%
CCCN1CCN(CC(=O)Nc2nc3ccccc3s2)CC1	-49.9%

Structure (SMILES)	hERG current change (%, negative = inhibition) at 10uM
Cc1cc(C(=O)N2CCN(c3ccc([N+](=O)[O-])cc3)CC2)co1	-75.5%
Cc1cc(Cl)ccc1NC(=S)N1CCN(C(=O)c2ccco2)CC1	-8.95%
CC(Sc1nnc(C2CC2)n1C1CC1)C(=O)Nc1ccccc1C#N (stereo not drawn)	-10%
Cn1c(SCC(=O)Nc2ccc3[nH]c(=O)[nH]c3c2)nnc1-c1ccc(F)cc1	7.63%
O=C(CCN1C(=O)/C(=C/c2cccs2)SC1=S)Nc1ccccc1O	13.7%
CC(C)N(Cc1ccco1)/N=C/c1c(O)n(Cc2ccccc2)c(=O)[nH]c1=O	8.85%
CCOc1ccc(NC(=O)CSc2nc3ccccc3c(=O)n2Cc2cccs2)cc1	13.6%
Cc1cccc(-c2nc(CSCC(=O)NCCCN3CCOCC3)c(C)o2)c1	-11.3%
CC(=O)Oc1ccc2c(=O)oc(-c3ccc([N+](=O)[O-])cc3)nc2c1	1.56%
O=C(Nc1oc2ccccc2c(=O)c1-c1ccc(Cl)cc1)c1ccco1	-20.4%
CC(C)(C)[C@H]1C=C(C(=O)N2CCN(Cc3ccc4c(c3)OCO4)CC2)O[C@@H](OCc2ccc(CO)cc2)C1	-33.7%
CCN1CCN(c2ccc(S(=O)(=O)N3CCCCC3)cc2NC(=O)c2cccc(C)c2)CC1	-37.4%
Cc1ccc(CN2CCN(/N=C/c3cccnc3)CC2)c(C)c1	-47.5%
CCN(CC)CCNC(=O)c1ccc(NC(=O)Cc2ccccc2F)cc1	-6.75%
O=C(CN1CCN(c2ccc([N+](=O)[O-])cc2)CC1)Nc1nccs1	-65.6%
COc1c([N+](=O)[O-])c(=O)oc2ccccc12	15.4%
COc1nnc(-c2ccc(C)c(S(N)(=O)=O)c2)c2ccccc12	4.8%
O=C(O)CCc1cccnc1	7.55%
Clc1ccccc1Cn1nnc(-c2ccccc2)n1	4.02%
COc1ccc(Br)cc1C(=O)Nc1ccccc1N1CCN(C(=O)c2ccccc2)CC1	-52.4%
CC(C)NC(=O)CCS(=O)(=O)c1ccc(Br)s1	16.1%
